# Measurements reported in PubChem BioAssay (EPA / NIEHS).
# Several values for one entry are separate records, joined by “and”; a condition that tells them apart may be missing. Equal entries are not always repeated. Records with an inconclusive call do not appear. Where a structure was tested more than once in an assay, its records may differ in their call. Activity calls are given as the source filed them. The calls were made as follows: active = hit-call score of the fitted dose curve at least 0.9, where 1 is the maximum; inconclusive = response in the unintended direction; inactive = score below 0.9.
# Columns and labels:
# [1] = target: Androgen receptor (Homo sapiens) (UniProt P10275); assay: ATG_AR_TRANS: Attagene TRANS-FACTORIAL HepG2 Assay for human Androgen Receptor (AR) (AID 2282973); conditions: HepG2 Attagene TRANS-FACTORIAL AR reporter transcription
# Androgen receptor (Homo sapiens), sequence (P10275 whole entry, looked up, the tested form may be a part): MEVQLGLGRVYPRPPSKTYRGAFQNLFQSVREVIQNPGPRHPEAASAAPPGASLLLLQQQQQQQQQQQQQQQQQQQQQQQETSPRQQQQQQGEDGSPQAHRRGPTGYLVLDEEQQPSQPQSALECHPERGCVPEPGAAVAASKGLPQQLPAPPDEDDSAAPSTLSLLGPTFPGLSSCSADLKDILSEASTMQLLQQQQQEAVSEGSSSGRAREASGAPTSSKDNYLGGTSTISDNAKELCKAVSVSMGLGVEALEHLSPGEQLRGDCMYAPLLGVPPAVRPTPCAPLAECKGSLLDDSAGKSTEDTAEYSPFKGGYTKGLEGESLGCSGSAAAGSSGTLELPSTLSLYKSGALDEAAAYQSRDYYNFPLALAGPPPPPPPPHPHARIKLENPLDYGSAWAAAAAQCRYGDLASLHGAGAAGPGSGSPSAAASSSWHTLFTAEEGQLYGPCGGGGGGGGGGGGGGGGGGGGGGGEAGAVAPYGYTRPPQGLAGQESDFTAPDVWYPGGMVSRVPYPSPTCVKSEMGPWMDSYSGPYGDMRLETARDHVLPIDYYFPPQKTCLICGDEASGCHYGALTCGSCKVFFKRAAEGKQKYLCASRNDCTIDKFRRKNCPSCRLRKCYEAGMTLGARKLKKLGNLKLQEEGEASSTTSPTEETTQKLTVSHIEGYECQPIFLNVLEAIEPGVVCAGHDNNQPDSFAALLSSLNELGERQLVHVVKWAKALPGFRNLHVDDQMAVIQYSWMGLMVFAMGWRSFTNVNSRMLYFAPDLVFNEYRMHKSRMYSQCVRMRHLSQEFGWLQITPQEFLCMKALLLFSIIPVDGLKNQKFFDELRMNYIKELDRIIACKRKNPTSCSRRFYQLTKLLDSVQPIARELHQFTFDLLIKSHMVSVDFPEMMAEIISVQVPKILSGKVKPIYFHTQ
# How it was run: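 Chimeric nuclear receptor–Gal4 activity was assessed in human HepG2 hepatocytes after 24 h chemical dosing. Induced reporter mRNA was detected via labelled RT-PCR fragments on capillary electrophoresis, and gain of signal was analysed against DMSO.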
# [2] = target: human Acetylcholinesterase (AChE), ACHE (gene 43) (UniProt P22303); assay: NVS_ENZ_hAChE: NovaScreen (NVS) Enzymatic Assay for human Acetylcholinesterase (AChE) (AID 2283129)
# human Acetylcholinesterase (AChE), ACHE (gene 43), sequence (P22303 whole entry, looked up): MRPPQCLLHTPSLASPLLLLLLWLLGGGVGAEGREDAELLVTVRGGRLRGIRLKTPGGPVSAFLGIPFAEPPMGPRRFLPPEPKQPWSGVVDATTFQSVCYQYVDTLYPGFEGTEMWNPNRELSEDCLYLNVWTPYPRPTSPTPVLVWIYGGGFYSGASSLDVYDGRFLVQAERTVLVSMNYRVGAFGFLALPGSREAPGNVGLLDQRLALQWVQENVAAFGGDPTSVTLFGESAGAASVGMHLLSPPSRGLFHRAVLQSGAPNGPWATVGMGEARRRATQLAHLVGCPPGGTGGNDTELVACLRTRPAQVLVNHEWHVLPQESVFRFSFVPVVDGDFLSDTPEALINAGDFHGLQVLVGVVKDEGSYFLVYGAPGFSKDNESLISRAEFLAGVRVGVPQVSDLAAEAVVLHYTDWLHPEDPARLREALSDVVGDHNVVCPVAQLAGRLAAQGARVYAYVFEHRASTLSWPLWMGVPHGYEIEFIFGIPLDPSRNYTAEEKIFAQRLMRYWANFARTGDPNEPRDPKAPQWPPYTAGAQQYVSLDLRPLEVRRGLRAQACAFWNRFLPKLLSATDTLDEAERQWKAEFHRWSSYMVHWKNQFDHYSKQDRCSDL
# How it was run: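 Cell-free colorimetric enzyme-activity assay; compounds read 0.33 hour after dosing, loss of signal vs DMSO baseline. Primary screen in duplicate at 25 uM single concentration, with active compounds retested in concentration series.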
# [3] = target: human Matrix Metalloproteinase-1 (MMP1), MMP1 (gene 4312) (UniProt P03956); assay: NVS_ENZ_hMMP1: NovaScreen (NVS) Enzymatic Assay for human Matrix Metalloproteinase-1 (MMP1) (AID 2283181)
# human Matrix Metalloproteinase-1 (MMP1), MMP1 (gene 4312), sequence (P03956 whole entry, looked up): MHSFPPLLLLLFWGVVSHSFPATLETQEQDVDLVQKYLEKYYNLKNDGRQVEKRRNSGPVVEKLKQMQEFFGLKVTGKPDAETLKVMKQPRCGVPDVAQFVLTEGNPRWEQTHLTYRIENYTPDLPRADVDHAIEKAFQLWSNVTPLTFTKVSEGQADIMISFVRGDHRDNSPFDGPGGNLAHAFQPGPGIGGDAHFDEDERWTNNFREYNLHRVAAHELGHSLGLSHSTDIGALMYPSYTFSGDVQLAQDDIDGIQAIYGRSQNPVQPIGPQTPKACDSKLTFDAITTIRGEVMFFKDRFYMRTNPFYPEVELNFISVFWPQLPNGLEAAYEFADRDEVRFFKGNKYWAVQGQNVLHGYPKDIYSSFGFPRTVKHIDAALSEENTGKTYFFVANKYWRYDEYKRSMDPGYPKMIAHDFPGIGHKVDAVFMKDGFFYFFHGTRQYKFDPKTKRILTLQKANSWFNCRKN
# How it was run: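 Human MMP1 enzyme activity measured by fluorescence 1 h after dosing, cell-free, with a specific substrate. Screened in duplicate at 25 uM; hits (e.g. 30% inhibition) run in concentration-response up to 50 uM; loss of signal versus DMSO.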
# [4] = target: rat Acetylcholinesterase (AChE), Ache (gene 83817) (UniProt P37136); assay: NVS_ENZ_rAChE: NovaScreen (NVS) Enzymatic Assay for rat Acetylcholinesterase (AChE) (AID 2283233)
# rat Acetylcholinesterase (AChE), Ache (gene 83817), sequence (P37136 whole entry, looked up): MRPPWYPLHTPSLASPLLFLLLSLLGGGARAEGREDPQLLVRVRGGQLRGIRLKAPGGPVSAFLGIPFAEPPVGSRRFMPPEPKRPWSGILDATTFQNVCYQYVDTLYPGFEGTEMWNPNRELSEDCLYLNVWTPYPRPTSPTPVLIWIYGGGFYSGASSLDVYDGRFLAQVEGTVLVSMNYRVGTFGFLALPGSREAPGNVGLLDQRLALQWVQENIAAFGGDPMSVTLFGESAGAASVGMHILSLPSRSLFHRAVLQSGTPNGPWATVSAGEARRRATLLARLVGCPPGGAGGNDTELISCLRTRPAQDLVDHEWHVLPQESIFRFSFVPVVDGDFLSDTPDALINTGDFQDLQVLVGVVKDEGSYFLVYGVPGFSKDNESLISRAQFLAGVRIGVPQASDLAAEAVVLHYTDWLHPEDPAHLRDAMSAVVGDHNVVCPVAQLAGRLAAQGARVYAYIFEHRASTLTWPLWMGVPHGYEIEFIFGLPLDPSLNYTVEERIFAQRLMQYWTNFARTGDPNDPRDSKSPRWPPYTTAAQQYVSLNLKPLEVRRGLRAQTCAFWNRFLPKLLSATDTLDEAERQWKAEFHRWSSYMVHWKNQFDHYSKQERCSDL
# How it was run: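 Rat brain membrane acetylcholinesterase activity measured colorimetrically 0.33 h after compound addition, loss of signal relative to DMSO. Primary screen in duplicate at 25 uM; actives re-run as concentration-response with 50 uM top concentration.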
# rat CYP2B1, gene 24300 = assay: NVS_ADME_rCYP2B1: NovaScreen (NVS) CYP450-related Enzyme Activity (ADME) Assay for rat CYP2B1 (AID 2283117)
# How it was run: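 Recombinant rat CYP2B1 with fluorogenic substrate, read at 0.75 h. Primary screen in duplicate at 10 uM; compounds meeting threshold (e.g., 30% inhibition) re-run in concentration-response up to 20 uM. Fitted against acetonitrile control.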
# [5] = target: Protein deacetylase HDAC6 (Homo sapiens) (UniProt Q9UBN7); assay: NVS_ENZ_hHDAC6: NovaScreen (NVS) Enzymatic Assay for human Histone Deacetylase 6 (HDAC6) (AID 2283164)
# How it was run: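 Recombinant human HDAC6 with fluorescent substrate, 1 h; product separated from substrate by electrophoretic mobility shift. Primary screen in duplicate at 25 uM; actives retested singly in concentration-response up to 50 uM, fitted relative to DMSO.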
# [6] = target: rat Monoamine Oxidase, MAO-B, Central (MAOBC), Maob (gene 25750) (UniProt P19643); assay: NVS_ENZ_rMAOBC: NovaScreen (NVS) Enzymatic Assay for rat Monoamine Oxidase, MAO-B, Central (MAOBC) (AID 2283238)
# rat Monoamine Oxidase, MAO-B, Central (MAOBC), Maob (gene 25750), sequence (P19643 whole entry, looked up): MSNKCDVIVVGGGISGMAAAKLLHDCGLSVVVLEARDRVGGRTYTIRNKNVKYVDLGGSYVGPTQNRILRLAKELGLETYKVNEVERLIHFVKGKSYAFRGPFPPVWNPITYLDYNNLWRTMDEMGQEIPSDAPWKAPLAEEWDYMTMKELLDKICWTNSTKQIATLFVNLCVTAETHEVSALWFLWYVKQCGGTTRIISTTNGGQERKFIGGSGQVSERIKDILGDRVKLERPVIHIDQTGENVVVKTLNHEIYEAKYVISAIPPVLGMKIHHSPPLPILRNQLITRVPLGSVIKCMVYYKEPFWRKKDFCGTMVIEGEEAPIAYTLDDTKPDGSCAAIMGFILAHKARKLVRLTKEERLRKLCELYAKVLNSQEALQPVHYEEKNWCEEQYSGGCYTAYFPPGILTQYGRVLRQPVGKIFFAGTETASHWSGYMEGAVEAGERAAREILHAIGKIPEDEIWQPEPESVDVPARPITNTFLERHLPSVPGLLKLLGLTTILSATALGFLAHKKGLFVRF
# How it was run: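 MAO-B activity in rat brain tissue preparation, cell-free, measured radiometrically by scintillation counting 1.17 h after dosing. Screened in duplicate at 25 uM; actives then in concentration-response up to 50 uM. Loss of signal versus DMSO scored.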
# [7] = target: rat Monoamine Oxidase, MAO-B, Peripheral (MAOBP), Maob (gene 25750) (UniProt P19643); assay: NVS_ENZ_rMAOBP: NovaScreen (NVS) Enzymatic Assay for rat Monoamine Oxidase, MAO-B, Peripheral (MAOBP) (AID 2283242)
# [8] = target: Bile acid receptor (Homo sapiens) (UniProt Q96RI1); assay: NVS_NR_hFXR_Agonist: NovaScreen (NVS) Nuclear Receptor Binding Assay for human Farnesoid X Receptor Agonism (FXR) (AID 2283347)
# Bile acid receptor (Homo sapiens), sequence (Q96RI1 whole entry, looked up): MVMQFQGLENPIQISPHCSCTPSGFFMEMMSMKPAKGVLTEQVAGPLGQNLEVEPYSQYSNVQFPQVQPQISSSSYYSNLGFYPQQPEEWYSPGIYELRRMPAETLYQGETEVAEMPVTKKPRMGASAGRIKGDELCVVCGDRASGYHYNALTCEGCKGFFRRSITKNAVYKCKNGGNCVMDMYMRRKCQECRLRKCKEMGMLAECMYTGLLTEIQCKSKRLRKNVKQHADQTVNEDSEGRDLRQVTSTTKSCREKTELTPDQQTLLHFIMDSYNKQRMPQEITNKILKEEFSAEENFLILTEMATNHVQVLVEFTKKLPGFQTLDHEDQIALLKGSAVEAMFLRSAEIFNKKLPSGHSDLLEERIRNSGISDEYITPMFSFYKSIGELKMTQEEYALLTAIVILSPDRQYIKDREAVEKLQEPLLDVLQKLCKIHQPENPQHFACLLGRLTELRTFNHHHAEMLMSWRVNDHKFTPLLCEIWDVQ
# How it was run: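 Cell-free TR-FRET binding assay with extracted human FXR protein, agonist format, read 1 h after dosing. Primary screen at 25 uM single concentration in duplicate, actives retested in concentration series; gain of signal versus DMSO.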
# [9] = target: Norway rat Vesicular Monoamine Transporter (VMAT2), neurotransmitter transporter, Slc18a2 (gene 25549) (UniProt Q01827); assay: NVS_TR_rVMAT2: NovaScreen (NVS) Transporter Assay for Norway rat Vesicular Monoamine Transporter (VMAT2), neurotransmitter transporter (AID 2283376);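 also: actives lower the bound radioligand signal below the DMSO level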
# How it was run: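 Radioligand displacement binding on rat forebrain tissue preparation, filter-based scintillation read-out 1 hour after dosing. Primary screen in duplicate at 25 uM, then concentration series for actives; loss of signal versus DMSO.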
# [10] = ATG_M_32_XSP2: Attagene TRANS-FACTORIAL Multi-Species (XSP2) HepG2 Assay for M19 Transcription Factor (Internal Marker) (AID 2283826)
# How it was run: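 An internal background marker among multiplexed transfected reporters in HepG2 liver cells was measured 24 h after dosing. Androgen receptor stimulation came from 3 nM 6-alpha-fluorotestosterone and 1.5 nM norgestrel.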
# [11] = target: human Caspase 10 (CASP10), CASP10 (gene 843) (UniProt Q92851); assay: NVS_ENZ_hCASP10: NovaScreen (NVS) Enzymatic Assay for human Caspase 10 (CASP10) (AID 2283133)
# human Caspase 10 (CASP10), CASP10 (gene 843), sequence (Q92851 whole entry, looked up): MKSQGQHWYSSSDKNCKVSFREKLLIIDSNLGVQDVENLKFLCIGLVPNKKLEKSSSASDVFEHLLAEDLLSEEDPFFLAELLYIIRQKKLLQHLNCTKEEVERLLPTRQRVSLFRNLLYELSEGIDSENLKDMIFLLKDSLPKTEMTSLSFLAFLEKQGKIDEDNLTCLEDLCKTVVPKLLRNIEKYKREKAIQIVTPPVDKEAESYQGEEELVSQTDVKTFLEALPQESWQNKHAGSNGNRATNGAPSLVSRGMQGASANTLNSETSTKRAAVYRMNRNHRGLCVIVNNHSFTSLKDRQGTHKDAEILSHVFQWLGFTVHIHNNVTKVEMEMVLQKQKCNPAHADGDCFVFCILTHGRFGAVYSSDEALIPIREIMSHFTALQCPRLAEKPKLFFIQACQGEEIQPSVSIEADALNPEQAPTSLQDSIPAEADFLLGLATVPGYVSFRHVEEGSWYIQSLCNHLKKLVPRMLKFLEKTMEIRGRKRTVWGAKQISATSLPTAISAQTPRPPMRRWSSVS
# How it was run: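 Recombinant human caspase-10 from E. coli, cell-free fluorogenic substrate assay read 1 h after dosing. Primary duplicate screen at 25 uM; hits (e.g. ≥30% inhibition) run singly in concentration-response up to 50 uM, normalised to DMSO.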
# [12] = target: human Caspase 2 (CASP2), CASP2 (gene 835) (UniProt P42575); assay: NVS_ENZ_hCASP2: NovaScreen (NVS) Enzymatic Assay for human Caspase 2 (CASP2) (AID 2283135)
# human Caspase 2 (CASP2), CASP2 (gene 835), sequence (P42575 whole entry, looked up): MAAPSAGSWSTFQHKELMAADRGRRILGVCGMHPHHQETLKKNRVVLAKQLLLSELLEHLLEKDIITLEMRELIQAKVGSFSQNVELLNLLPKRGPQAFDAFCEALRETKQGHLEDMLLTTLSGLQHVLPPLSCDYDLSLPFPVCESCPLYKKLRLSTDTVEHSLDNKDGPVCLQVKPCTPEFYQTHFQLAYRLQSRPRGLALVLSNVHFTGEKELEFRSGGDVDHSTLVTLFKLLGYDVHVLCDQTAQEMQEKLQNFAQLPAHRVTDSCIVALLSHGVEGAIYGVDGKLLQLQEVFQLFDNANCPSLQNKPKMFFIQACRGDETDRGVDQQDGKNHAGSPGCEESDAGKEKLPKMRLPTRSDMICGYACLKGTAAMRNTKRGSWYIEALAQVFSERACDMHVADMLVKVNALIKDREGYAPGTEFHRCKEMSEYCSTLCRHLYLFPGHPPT
# How it was run: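 E. coli-expressed enzyme in a cell-free protease assay, fluorescence read 1 h after dosing. Compounds at 25 uM in duplicate, with concentration-response up to 50 uM for hits; loss of signal against DMSO baseline.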
# [13] = system: rat Monoamine Oxidase, MAO-A, Central (MAOAC), gene 29253; assay: NVS_ENZ_rMAOAC: NovaScreen (NVS) Enzymatic Assay for rat Monoamine Oxidase, MAO-A, Central (MAOAC) (AID 2283243);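 also: potency refers to inhibition seen as signal drop below DMSO baseline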
# How it was run: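 Inhibition of rat brain-derived MAO-A was read by scintillation counting after 1.5 h exposure. Compounds screened first at 25 uM in duplicate, then in dose series if active.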
# [14] = target: human MET Proto-Oncogene, Receptor Tyrosine Kinase (MET), MET (gene 4233) (UniProt P08581); assay: NVS_ENZ_hMet: NovaScreen (NVS) Enzymatic Assay for human MET Proto-Oncogene, Receptor Tyrosine Kinase (MET) (AID 2283180)
# How it was run: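 Cell-free MET kinase assay using recombinant protein and fluorescent substrate, with mobility-shift separation; read 1 h after dosing. Primary duplicate at 25 uM; actives in singleton concentration-response to 50 uM maximum. Signal loss versus DMSO.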
# [15] = target: human Tyrosine Protein Kinase Receptor Tie-2 (Tie2), TEK (gene 7010) (UniProt Q02763); assay: NVS_ENZ_hTie2: NovaScreen (NVS) Enzymatic Assay for human Tyrosine Protein Kinase Receptor Tie-2 (Tie2) (AID 2283225)
# How it was run: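 Recombinant human Tie2 kinase activity was read cell-free by fluorescence with electrophoretic mobility shift, 1 hour after dosing. The screen used 25 uM in duplicate, then concentration-response up to 50 uM. Signal loss was scored against DMSO.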
# [16] = target: human Phosphatase and Tensin Homolog (PTEN), PTEN (gene 5728) (UniProt P60484); assay: NVS_ENZ_hPTEN: NovaScreen (NVS) Enzymatic Assay for human Phosphatase and Tensin Homolog (PTEN) (AID 2283203)
# human Phosphatase and Tensin Homolog (PTEN), PTEN (gene 5728), sequence (P60484 whole entry, looked up): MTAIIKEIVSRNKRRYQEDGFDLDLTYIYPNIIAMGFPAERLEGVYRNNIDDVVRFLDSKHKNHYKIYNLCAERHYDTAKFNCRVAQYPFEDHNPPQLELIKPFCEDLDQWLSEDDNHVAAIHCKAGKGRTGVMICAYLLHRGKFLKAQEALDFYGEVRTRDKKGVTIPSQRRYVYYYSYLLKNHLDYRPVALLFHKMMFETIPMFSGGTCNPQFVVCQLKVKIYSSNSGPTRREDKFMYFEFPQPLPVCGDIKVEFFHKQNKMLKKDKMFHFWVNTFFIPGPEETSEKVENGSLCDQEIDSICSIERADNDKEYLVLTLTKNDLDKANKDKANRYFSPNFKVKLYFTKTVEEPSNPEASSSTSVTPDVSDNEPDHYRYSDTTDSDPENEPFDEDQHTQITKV
# How it was run: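 Cell-free recombinant human PTEN with fluorescent substrate; product separated by electrophoretic mobility shift and read by fluorescence 1 h after dosing. Primary screen in duplicate at 25 uM, actives followed in concentration series versus DMSO.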
# [17] = target: human Fibroblast Growth Factor Receptor 1 (FGFR1), FGFR1 (gene 2260) (UniProt P11362); assay: NVS_ENZ_hFGFR1: NovaScreen (NVS) Enzymatic Assay for human Fibroblast Growth Factor Receptor 1 (FGFR1) (AID 2283159)
# How it was run: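 Cell-free recombinant kinase with fluorescent substrate, product separated by electrophoretic mobility shift; read 1 hour after dosing, loss of signal relative to DMSO. Initial screen in duplicate at 25 uM, actives followed in concentration series.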
# [18] = target: human Protein Tyrosine Phosphatase Receptor Type C (PTPRC), PTPRC (gene 5788) (UniProt P08575); assay: NVS_ENZ_hPTPRC: NovaScreen (NVS) Enzymatic Assay for human Protein Tyrosine Phosphatase Receptor Type C (PTPRC) (AID 2283212)
# How it was run: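 Yeast-extracted human PTPRC used in a cell-free colorimetric enzyme activity read-out, 1 h after dosing. Primary screen in duplicate at 25 uM; actives rerun in concentration-response up to 50 uM, DMSO as baseline.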
# [19] = target: Voltage-dependent N-type calcium channel subunit alpha-1B (Rattus norvegicus) (UniProt Q02294); assay: NVS_IC_rCaChN: NovaScreen (NVS) Ion Channel Assay for rat Calcium Channel, Type N (CaChN) (AID 2283317)
# [20] = target: bovine Gamma-Aminobutyric Acid Type A Receptor BDZ, alpha 1 site (GABARa1), GABRA1 (gene 780973) (UniProt P08219); assay: NVS_LGIC_bGABARa1: NovaScreen (NVS) Ligand-Gated Ion Channel Assay for bovine Gamma-Aminobutyric Acid Type A Receptor BDZ, alpha 1 site (GABARa1) (AID 2283321)
# How it was run: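 Radioligand competition binding on bovine cortical membranes, 0.75 h, filter-based scintillation counting. Primary single concentration 25 uM in duplicate; actives rerun in concentration-response to 50 uM max. Loss of signal fitted versus DMSO.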
compound,measurement,setting,value
CCCCCCCCCCCC[N+](C)(C)Cc1ccccc1,outcome,[1],inactive
FC(F)(F)C1(F)C(F)(F)C(F)(F)C(F)(F)C(F)(C(F)(F)F)C1(F)F (centres undefined),outcome,[1],inactive
CN(C)C(=O)C1(N2CCCCC2)CCN(CC[C@@]2(c3ccc(Cl)c(Cl)c3)CN(C(=O)c3ccccc3)CCO2)CC1,outcome,[1],inactive
same,AC50,[2],4.93 µM (active)
same,AC50,[3],17.1 µM (active)
same,AC50,[4],9.53 µM (active)
CCN(CC)CCOc1ccc(C(=C(Cl)c2ccccc2)c2ccccc2)cc1,outcome,[1],inactive
same,AC50,"rat CYP2B1, gene 24300",7.35 µM (active) and 7.71 µM (active)
same,outcome,"rat CYP2B1, gene 24300",inactive
same,outcome,[5],inactive
same,outcome,[3],inactive
same,AC50,[6],12.4 µM (active) [middle of 4 runs]
same,AC50,[7],3.9 µM (active)
same,outcome,[8],inactive
same,AC50,[9],5.01 µM (active)
same,outcome,[10],inactive
Oc1cc2ccccc2c2ccccc12,outcome,[1],inactive
same,AC50,[11],11.1 µM (active)
same,AC50,[12],14.6 µM (active)
same,AC50,[13],1.2 µM (active)
CCOCCOCCO,outcome,[1],inactive
same,outcome,[14],inactive
same,outcome,[6],inactive
C[C@]12CC[C@@H]3c4ccc(O)cc4C[C@@H](CCCCCCCCCS(=O)CCCC(F)(F)C(F)(F)F)[C@H]3[C@@H]1CC[C@@H]2O (some centres undefined),outcome,[1],inactive
same,outcome,[2],inactive
same,outcome,[15],inactive
OCCCc1cccnc1,outcome,[1],inactive
same,outcome,[16],inactive
O=C(O)Cn1c(=O)n(Cc2ccc(Br)cc2F)c(=O)c2ccc(Cl)cc21,outcome,[1],inactive
same,outcome,[12],inactive
same,outcome,[17],inactive
same,outcome,[18],inactive
same,outcome,[19],inactive
CCOC=C(C(=O)OCC)C(=O)OCC,outcome,[1],inactive
same,outcome,[16],inactive
CCCCOC(=O)c1ccc(O)cc1,outcome,[1],inactive
same,outcome,[12],inactive
same,AC50,[20],35.1 µM (active)
same,outcome,[8],inactive
